Assay results published in PubChem BioAssay (NCI).
Compounds without any hit were thinned out: in the full panel of roughly 83,000, 20% have a hit.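 Treatment: one concentration, 48 hours, 96-well format. Scoring: percent growth, with anything below 10 considered active.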 Activity calls are given as the source filed them.

Experiments:
Test in all cases: NCI-60 one-dose screen, 48 h (100 = growth as untreated, 0 = no growth, -100 = all killed)
Settings in all cases: 10 µM unless noted
DU-145 prostate = system: DU-145 prostate
K-562 leukemia = system: K-562 leukemia
MALME-3M melanoma = system: MALME-3M melanoma
MDA-MB-231 breast = system: MDA-MB-231 breast
RXF 393 renal = system: RXF 393 renal
SF-268 CNS = system: SF-268 CNS
SF-295 CNS = system: SF-295 CNS
SF-539 CNS = system: SF-539 CNS
UACC-257 melanoma = system: UACC-257 melanoma
M14 melanoma = system: M14 melanoma
HCT-15 colon = system: HCT-15 colon
HT29 colon = system: HT29 colon
SNB-75 CNS = system: SNB-75 CNS
SNB-19 CNS = system: SNB-19 CNS
U251 CNS = system: U251 CNS
PC-3 prostate = system: PC-3 prostate
SK-MEL-5 melanoma = system: SK-MEL-5 melanoma
UACC-62 melanoma = system: UACC-62 melanoma
LOX IMVI melanoma = system: LOX IMVI melanoma
SK-MEL-28 melanoma = system: SK-MEL-28 melanoma

Measured: growth

FC(F)(F)c1ccc(Cn2cc(CSc3nc4ccccc4s3)nn2)cc1
inactive: DU-145 prostate 108% | K-562 leukemia 97.1% | MALME-3M melanoma 111% | MDA-MB-231 breast 99% | RXF 393 renal 104% | SF-268 CNS 101% | SF-295 CNS 95.8% | SF-539 CNS 106% | UACC-257 melanoma 87% | M14 melanoma 100% | HCT-15 colon 101% | HT29 colon 94.4% | SNB-75 CNS 94% | SNB-19 CNS 101% | U251 CNS 96.3% | PC-3 prostate 95.7% | SK-MEL-5 melanoma 105% | UACC-62 melanoma 87.3% | LOX IMVI melanoma 110% | SK-MEL-28 melanoma 105%

COc1cc(-c2nc3sccn3c2-c2ccnc(NCCNS(=O)(=O)c3ccc(Cl)cc3)n2)ccc1F
active: SK-MEL-5 melanoma -14.7% | UACC-62 melanoma -45.3%
inactive: DU-145 prostate 32.3% | K-562 leukemia 13.6% | MALME-3M melanoma 31.3% | MDA-MB-231 breast 69% | RXF 393 renal 33.2% | SF-268 CNS 30.6% | SF-295 CNS 40.5% | SF-539 CNS 80% | UACC-257 melanoma 45.1% | M14 melanoma 21.5% | HCT-15 colon 20.6% | HT29 colon 22.8% | SNB-75 CNS 85.6% | SNB-19 CNS 78.8% | U251 CNS 55.6% | PC-3 prostate 13.1% | LOX IMVI melanoma 19.2% | SK-MEL-28 melanoma 44.9%

COc1cc(/C=C/C(=O)/C=C(O)/C=C/c2ccc(OC(=O)C34CC5CC(CC(C5)C3)C4)c(OC)c2)ccc1OC(=O)C12CC3CC(CC(C3)C1)C2
inactive: DU-145 prostate 113% | K-562 leukemia 106% | MALME-3M melanoma 97% | MDA-MB-231 breast 103% | RXF 393 renal 106% | SF-268 CNS 95.6% | SF-295 CNS 99.2% | SF-539 CNS 95.2% | UACC-257 melanoma 112% | M14 melanoma 102% | HCT-15 colon 99.3% | HT29 colon 104% | SNB-75 CNS 90% | SNB-19 CNS 101% | U251 CNS 104% | PC-3 prostate 101% | SK-MEL-5 melanoma 105% | UACC-62 melanoma 98.8% | LOX IMVI melanoma 95.3% | SK-MEL-28 melanoma 100%

C#CC#CC#CC#CC#CC#CC#CC#CCC1OC[C@H](COC(=O)O[C@@H](C(=O)O[C@H]2C[C@@]3(O)[C@@H](OC(=O)c4ccccc4)[C@@H]4[C@]5(OC(C)=O)CO[C@@H]5C[C@H](O)[C@@]4(C)C(=O)[C@H](OC(C)=O)C(=C2C)C3(C)C)[C@@H](NC(=O)c2ccccc2)c2ccccc2)O1 (stereo not given in full)
active: RXF 393 renal -2.06% | SF-539 CNS 8.47% | M14 melanoma 1.84% | HT29 colon 7.52% | SNB-75 CNS 7.72%
inactive: DU-145 prostate 17.3% | K-562 leukemia 15.5% | MALME-3M melanoma 47.2% | MDA-MB-231 breast 35.3% | SF-268 CNS 45.9% | SF-295 CNS 15.2% | UACC-257 melanoma 64.9% | HCT-15 colon 88% | SNB-19 CNS 27.9% | U251 CNS 26.2% | PC-3 prostate 23.2% | SK-MEL-5 melanoma 31.6% | UACC-62 melanoma 28.3% | LOX IMVI melanoma 29.6% | SK-MEL-28 melanoma 53.6%

O=C(CI)NC(=O)NC(=O)NCc1ccccc1
inactive: DU-145 prostate 78.2% | MDA-MB-231 breast 11.3% | RXF 393 renal 48.5% | SF-268 CNS 58.5% | SF-295 CNS 91.6% | SF-539 CNS 27.3% | UACC-257 melanoma 83% | HCT-15 colon 17.4% | HT29 colon 17.2% | SNB-75 CNS 81.4% | SNB-19 CNS 101% | U251 CNS 84% | PC-3 prostate 93.9% | SK-MEL-5 melanoma 56.1% | UACC-62 melanoma 79.3% | SK-MEL-28 melanoma 49.4%
active: K-562 leukemia -59.8% | MALME-3M melanoma -59% | M14 melanoma 6.48% | LOX IMVI melanoma -77.7%

COc1ccc2c(c1)c(-c1nc(-c3c[nH]c4ncccc34)cs1)cn2CCCN1CCOCC1
inactive: DU-145 prostate 41.5% | SF-268 CNS 43.9% | SF-539 CNS 33.6% | UACC-257 melanoma 49.9% | M14 melanoma 10% | HCT-15 colon 13.7% | SNB-75 CNS 21.4% | SNB-19 CNS 54.4% | U251 CNS 16.3% | PC-3 prostate 18.2% | SK-MEL-5 melanoma 31.6% | UACC-62 melanoma 44.1% | LOX IMVI melanoma 17%
active: K-562 leukemia -5.12% | MALME-3M melanoma 5.55% | MDA-MB-231 breast 9.85% | RXF 393 renal -9.75% | SF-295 CNS -34.4% | HT29 colon -12.9% | SK-MEL-28 melanoma -54.1%

CCOc1c(OC)cc2c(c1O)C(=O)N[C@@H]1[C@@H](O)[C@@H](O)[C@H](O)C[C@@H]21
inactive: DU-145 prostate 109% | K-562 leukemia 91.2% | MALME-3M melanoma 102% | MDA-MB-231 breast 106% | RXF 393 renal 109% | SF-268 CNS 102% | SF-295 CNS 102% | SF-539 CNS 97.7% | UACC-257 melanoma 100% | M14 melanoma 105% | HCT-15 colon 102% | HT29 colon 100% | SNB-75 CNS 93.5% | SNB-19 CNS 99% | U251 CNS 96.7% | PC-3 prostate 100% | SK-MEL-5 melanoma 101% | UACC-62 melanoma 93.1% | LOX IMVI melanoma 98.1% | SK-MEL-28 melanoma 105%

COc1ccc2c(c1)CCc1[nH]nc(-c3cc(OC)c(OC)c(OC)c3)c1-2
active: DU-145 prostate 7.06% | K-562 leukemia 7.23% | SF-295 CNS 1.46% | SF-539 CNS 0.378% | M14 melanoma 4.46% | HT29 colon 0.652% | U251 CNS 5.42% | SK-MEL-5 melanoma -54.2% | LOX IMVI melanoma 5.34%
inactive: MALME-3M melanoma 69.8% | MDA-MB-231 breast 19.2% | RXF 393 renal 22.6% | SF-268 CNS 17.8% | UACC-257 melanoma 38.2% | HCT-15 colon 10.3% | SNB-75 CNS 36.7% | SNB-19 CNS 28.7% | PC-3 prostate 12.6% | UACC-62 melanoma 28.8% | SK-MEL-28 melanoma 58%

CCN1C(=O)N(CC)C2C1N=C(SCc1ccc(Cl)cc1)N2/N=C/C=C/c1ccccc1OC (stereo not given)
inactive: DU-145 prostate 90.7% | K-562 leukemia 20.9% | MALME-3M melanoma 60.9% | MDA-MB-231 breast 75.2% | RXF 393 renal 49.8% | SF-268 CNS 64.5% | SF-295 CNS 57.5% | SF-539 CNS 68% | UACC-257 melanoma 42% | M14 melanoma 45.5% | HCT-15 colon 31.4% | HT29 colon 58.3% | SNB-75 CNS 50.1% | SNB-19 CNS 79.3% | U251 CNS 68.8% | PC-3 prostate 43.7% | SK-MEL-5 melanoma 44.2% | UACC-62 melanoma 31.2% | LOX IMVI melanoma 44.5% | SK-MEL-28 melanoma 70.9%

CCOC(=O)C(=Cc1ccc(-c2ccccc2)cc1)C(=O)OCC
active: HT29 colon 4.16% | LOX IMVI melanoma -56.6%
inactive: DU-145 prostate 36.6% | K-562 leukemia 20% | MALME-3M melanoma 70.6% | MDA-MB-231 breast 53.3% | RXF 393 renal 43% | SF-268 CNS 37.5% | SF-295 CNS 52.5% | SF-539 CNS 21.4% | UACC-257 melanoma 44.4% | M14 melanoma 42.5% | HCT-15 colon 13.3% | SNB-75 CNS 38% | SNB-19 CNS 54.9% | U251 CNS 21.3% | PC-3 prostate 31.8% | SK-MEL-5 melanoma 54.8% | UACC-62 melanoma 35.4% | SK-MEL-28 melanoma 31.1%

COc1ccc2c(c1)c(-c1nc(-c3c[nH]c4ncccc34)cs1)cn2CCO
inactive: DU-145 prostate 56.5% | K-562 leukemia 43.5% | MALME-3M melanoma 75.9% | MDA-MB-231 breast 51.5% | RXF 393 renal 30.1% | SF-268 CNS 66.6% | SF-295 CNS 57.9% | SF-539 CNS 50% | UACC-257 melanoma 91% | M14 melanoma 59.3% | HCT-15 colon 32% | HT29 colon 54.5% | SNB-75 CNS 31.7% | SNB-19 CNS 82.4% | U251 CNS 53.2% | PC-3 prostate 49% | SK-MEL-5 melanoma 58.4% | UACC-62 melanoma 58.4% | LOX IMVI melanoma 42.8% | SK-MEL-28 melanoma 78.5%

CN(Cc1cnc2nc(N)nc(N)c2n1)c1ccc(C(=O)NC(CCC(=O)O)C(=O)O)cc1Br (stereo not given)
inactive: DU-145 prostate 25.2% | K-562 leukemia 31.1% | MALME-3M melanoma 98.1% | MDA-MB-231 breast 60.2% | RXF 393 renal 58.6% | SF-268 CNS 34.4% | SF-295 CNS 27% | UACC-257 melanoma 59.4% | M14 melanoma 30.9% | HCT-15 colon 34.9% | HT29 colon 21.2% | SNB-75 CNS 54.5% | SNB-19 CNS 45.4% | U251 CNS 43% | PC-3 prostate 56.9% | SK-MEL-5 melanoma 13.8% | UACC-62 melanoma 30.9% | LOX IMVI melanoma 17.7% | SK-MEL-28 melanoma 50%
active: SF-539 CNS 6.95%

O=C(/C=C/c1ccc(Oc2ccc(Br)cc2)cc1)c1ccc(Br)cc1
inactive: DU-145 prostate 102% | K-562 leukemia 91.8% | MALME-3M melanoma 98% | MDA-MB-231 breast 101% | RXF 393 renal 100% | SF-268 CNS 101% | SF-295 CNS 100% | SF-539 CNS 102% | UACC-257 melanoma 98.1% | M14 melanoma 93.5% | HCT-15 colon 98.5% | HT29 colon 100% | SNB-75 CNS 90.7% | SNB-19 CNS 97.6% | U251 CNS 95% | PC-3 prostate 100% | SK-MEL-5 melanoma 102% | UACC-62 melanoma 91.4% | LOX IMVI melanoma 96.2% | SK-MEL-28 melanoma 105%

COc1cccc(CCNc2ncnc3c2ncn3Cc2nnc3c4ccccc4c(Cl)nn23)c1
active: LOX IMVI melanoma 8.78%
inactive: DU-145 prostate 50.5% | K-562 leukemia 61.4% | MALME-3M melanoma 55.8% | MDA-MB-231 breast 46.3% | RXF 393 renal 48.7% | SF-268 CNS 49.4% | SF-295 CNS 89.9% | SF-539 CNS 72.6% | UACC-257 melanoma 59.5% | M14 melanoma 32.2% | HCT-15 colon 45.2% | HT29 colon 81.7% | SNB-75 CNS 50.5% | SNB-19 CNS 74.4% | U251 CNS 50.7% | PC-3 prostate 59.5% | SK-MEL-5 melanoma 77.1% | UACC-62 melanoma 32.9% | SK-MEL-28 melanoma 71.6%
